# Source: paper PMC7862700, “An all-to-all approach to the identification of sequence-specific readers for epigenetic DNA modifications on cytosine”
# Assays:
# Experiment in all cases: DAPPL (digital affinity profiling via proximity ligation, sequencing); 10 mM Tris-HCl pH 7.5, 50 mM NaCl, 1 mM DTT, 4% glycerol, room temperature, 30 min; GST-TFs on glutathione beads, 16-mer random dsDNA library, 0.1% formaldehyde crosslink after washing; high values mean tight binding
# Details in all cases: protein: recombinant; tags: N-terminal GST; dsDNA, one strand shown
# [1] = target: T1, ELK1 (Homo sapiens, UniProt P19419 1-428)
# T1 sequence: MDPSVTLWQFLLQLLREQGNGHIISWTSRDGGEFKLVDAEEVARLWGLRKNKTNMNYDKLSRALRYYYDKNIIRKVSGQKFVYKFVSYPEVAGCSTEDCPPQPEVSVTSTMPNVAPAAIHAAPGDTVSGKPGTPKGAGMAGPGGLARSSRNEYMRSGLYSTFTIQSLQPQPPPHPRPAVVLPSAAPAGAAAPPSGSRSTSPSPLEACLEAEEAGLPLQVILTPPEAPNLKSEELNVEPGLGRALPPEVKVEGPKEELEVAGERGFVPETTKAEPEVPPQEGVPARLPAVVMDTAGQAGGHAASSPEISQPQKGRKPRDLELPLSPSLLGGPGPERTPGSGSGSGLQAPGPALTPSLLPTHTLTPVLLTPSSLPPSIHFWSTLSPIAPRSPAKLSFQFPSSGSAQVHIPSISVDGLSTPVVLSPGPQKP
# How it was run: (§1)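 GST fusions of human transcription factors were expressed in yeast and captured with glutathione beads. Once given DNA barcodes and pooled alongside a tag-only sample, they were incubated for 30 min at room temperature with 200 nmole of a random double-stranded 16-mer DNA library in Tris/NaCl/DTT/glycerol buffer, then washed, crosslinked (0.1% formaldehyde), proximity-ligated, PCR-amplified and sequenced on an Illumina NextSeq500. The binding signal of each hexamer is its read frequency for a factor divided by its frequency for the tag-only sample.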
# [2] = target: T2, GABPA (Homo sapiens, UniProt Q06546 1-454)
# T2 sequence: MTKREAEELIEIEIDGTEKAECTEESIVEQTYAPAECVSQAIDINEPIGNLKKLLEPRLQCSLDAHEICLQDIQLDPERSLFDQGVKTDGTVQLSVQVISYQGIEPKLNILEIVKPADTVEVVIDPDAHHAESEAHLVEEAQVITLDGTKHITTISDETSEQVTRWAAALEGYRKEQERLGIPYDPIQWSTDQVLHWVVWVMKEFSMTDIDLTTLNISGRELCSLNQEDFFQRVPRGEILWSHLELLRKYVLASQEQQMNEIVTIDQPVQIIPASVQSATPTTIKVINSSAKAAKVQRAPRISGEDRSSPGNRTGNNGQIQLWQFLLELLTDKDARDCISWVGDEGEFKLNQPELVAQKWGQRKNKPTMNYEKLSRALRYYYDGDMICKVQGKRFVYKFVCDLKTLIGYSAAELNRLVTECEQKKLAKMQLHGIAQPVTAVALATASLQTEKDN
# How it was run: as §1
# [3] = target: T3, ERG (Homo sapiens, UniProt P11308 1-479)
# T3 sequence: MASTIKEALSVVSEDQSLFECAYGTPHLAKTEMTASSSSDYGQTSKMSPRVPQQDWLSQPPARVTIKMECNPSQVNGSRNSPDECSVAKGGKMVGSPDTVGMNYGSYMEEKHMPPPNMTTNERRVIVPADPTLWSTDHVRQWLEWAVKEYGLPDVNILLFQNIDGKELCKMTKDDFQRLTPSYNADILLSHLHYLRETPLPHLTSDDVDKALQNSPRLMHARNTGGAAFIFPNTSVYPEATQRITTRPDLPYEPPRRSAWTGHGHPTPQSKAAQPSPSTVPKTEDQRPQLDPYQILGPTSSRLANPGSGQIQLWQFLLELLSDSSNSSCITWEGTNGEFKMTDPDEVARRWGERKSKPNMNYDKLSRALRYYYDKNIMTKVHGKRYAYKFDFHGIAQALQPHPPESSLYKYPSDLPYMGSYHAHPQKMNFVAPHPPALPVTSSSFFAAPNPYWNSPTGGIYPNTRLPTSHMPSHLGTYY
# How it was run: as §1
# [4] = target: ELF1 (Homo sapiens, UniProt P32519 1-619)
# Chain of ELF1 (P32519 whole entry): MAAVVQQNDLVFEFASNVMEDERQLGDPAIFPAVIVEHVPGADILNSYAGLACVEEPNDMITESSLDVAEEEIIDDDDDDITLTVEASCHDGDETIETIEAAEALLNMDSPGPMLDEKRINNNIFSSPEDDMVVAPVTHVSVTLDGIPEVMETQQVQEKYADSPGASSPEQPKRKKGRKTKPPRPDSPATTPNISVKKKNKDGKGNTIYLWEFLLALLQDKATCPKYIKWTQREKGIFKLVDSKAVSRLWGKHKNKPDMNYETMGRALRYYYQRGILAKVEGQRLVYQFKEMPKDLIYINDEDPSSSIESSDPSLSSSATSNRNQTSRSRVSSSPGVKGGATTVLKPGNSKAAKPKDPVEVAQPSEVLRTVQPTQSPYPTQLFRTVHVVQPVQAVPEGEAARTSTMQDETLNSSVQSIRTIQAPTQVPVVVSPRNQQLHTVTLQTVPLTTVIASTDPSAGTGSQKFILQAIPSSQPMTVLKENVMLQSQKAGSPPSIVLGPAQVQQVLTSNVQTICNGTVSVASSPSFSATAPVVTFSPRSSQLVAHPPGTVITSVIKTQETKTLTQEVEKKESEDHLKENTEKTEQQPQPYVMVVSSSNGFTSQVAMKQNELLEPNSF
# How it was run: as §1
# [5] = target: T4, EHF (Homo sapiens, UniProt Q9NZC4 1-300)
# T4 sequence: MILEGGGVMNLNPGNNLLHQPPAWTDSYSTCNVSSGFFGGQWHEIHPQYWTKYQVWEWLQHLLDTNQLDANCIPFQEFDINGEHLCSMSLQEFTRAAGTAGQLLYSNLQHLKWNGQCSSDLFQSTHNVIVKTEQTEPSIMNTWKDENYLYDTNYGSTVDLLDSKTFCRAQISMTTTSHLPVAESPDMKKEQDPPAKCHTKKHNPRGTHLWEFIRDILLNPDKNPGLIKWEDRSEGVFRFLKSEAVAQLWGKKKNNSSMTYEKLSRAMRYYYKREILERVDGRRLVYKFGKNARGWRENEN
# How it was run: as §1
# [6] = target: SPIB (Homo sapiens, UniProt Q01892 1-262)
# Chain of SPIB (Q01892 whole entry): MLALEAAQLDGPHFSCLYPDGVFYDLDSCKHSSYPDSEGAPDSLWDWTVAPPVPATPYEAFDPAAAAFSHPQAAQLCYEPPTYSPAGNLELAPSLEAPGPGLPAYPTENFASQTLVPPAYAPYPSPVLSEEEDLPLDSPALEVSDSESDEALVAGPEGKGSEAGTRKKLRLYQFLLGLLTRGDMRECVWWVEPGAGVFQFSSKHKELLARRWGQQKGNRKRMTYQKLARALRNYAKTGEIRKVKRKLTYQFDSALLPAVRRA
# How it was run: as §1
# [7] = target: T5, ELK3 (Homo sapiens, UniProt P41970 1-407)
# T5 sequence: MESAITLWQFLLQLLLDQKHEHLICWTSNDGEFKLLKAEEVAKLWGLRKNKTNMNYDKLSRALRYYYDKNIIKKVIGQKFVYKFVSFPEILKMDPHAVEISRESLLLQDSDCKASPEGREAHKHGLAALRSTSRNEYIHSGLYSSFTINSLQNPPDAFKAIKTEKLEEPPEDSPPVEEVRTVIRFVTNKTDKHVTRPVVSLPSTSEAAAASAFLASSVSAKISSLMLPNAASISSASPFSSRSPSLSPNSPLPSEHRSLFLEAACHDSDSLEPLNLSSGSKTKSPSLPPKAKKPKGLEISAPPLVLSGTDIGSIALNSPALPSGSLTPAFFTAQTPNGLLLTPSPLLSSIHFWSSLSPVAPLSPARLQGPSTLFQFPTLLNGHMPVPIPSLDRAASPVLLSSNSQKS
# How it was run: as §1
# [8] = target: T6, FEV (Homo sapiens, UniProt Q99581 1-238)
# T6 sequence: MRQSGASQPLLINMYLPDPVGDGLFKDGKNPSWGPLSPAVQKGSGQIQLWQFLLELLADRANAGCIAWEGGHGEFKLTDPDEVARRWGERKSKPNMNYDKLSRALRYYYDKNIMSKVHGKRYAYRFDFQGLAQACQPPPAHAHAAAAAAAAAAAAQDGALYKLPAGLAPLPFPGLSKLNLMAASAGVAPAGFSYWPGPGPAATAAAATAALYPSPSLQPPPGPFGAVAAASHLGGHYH
# How it was run: as §1
# [9] = target: ETV5 (Homo sapiens, UniProt P41161 1-510)
# Chain of ETV5 (P41161 whole entry): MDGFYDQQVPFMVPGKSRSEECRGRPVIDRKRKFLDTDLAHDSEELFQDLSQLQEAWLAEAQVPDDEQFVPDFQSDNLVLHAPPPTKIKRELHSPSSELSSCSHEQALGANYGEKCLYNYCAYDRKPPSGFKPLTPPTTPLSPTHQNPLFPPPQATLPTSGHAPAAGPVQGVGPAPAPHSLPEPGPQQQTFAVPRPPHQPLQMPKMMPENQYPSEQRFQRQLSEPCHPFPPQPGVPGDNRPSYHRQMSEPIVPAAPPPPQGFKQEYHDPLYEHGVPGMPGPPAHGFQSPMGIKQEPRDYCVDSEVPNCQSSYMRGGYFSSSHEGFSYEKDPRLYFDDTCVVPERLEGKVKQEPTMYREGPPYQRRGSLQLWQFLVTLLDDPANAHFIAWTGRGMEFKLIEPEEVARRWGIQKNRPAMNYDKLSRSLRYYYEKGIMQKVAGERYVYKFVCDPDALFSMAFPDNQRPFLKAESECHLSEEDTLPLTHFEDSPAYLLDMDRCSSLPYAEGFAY
# How it was run: as §1
# [10] = target: ELF4 (Homo sapiens, UniProt Q99607 1-663)
# Chain of ELF4 (Q99607 whole entry): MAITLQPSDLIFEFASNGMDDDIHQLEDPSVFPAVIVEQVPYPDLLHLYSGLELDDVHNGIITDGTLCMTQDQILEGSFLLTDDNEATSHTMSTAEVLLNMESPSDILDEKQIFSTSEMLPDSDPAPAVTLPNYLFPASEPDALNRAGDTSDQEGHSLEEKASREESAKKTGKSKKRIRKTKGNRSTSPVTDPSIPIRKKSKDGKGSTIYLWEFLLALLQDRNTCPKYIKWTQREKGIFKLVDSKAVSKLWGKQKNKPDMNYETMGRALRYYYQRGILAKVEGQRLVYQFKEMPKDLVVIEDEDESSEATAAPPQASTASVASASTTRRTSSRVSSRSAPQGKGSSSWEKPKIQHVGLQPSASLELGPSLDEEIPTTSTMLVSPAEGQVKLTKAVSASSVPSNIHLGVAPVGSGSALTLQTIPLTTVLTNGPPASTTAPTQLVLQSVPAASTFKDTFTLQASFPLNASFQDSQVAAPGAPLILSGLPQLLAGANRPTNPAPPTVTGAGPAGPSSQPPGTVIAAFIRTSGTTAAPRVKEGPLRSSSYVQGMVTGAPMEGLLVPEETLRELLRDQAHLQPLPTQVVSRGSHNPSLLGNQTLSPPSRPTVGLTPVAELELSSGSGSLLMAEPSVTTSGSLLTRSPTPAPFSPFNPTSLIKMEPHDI
# How it was run: as §1
sequence,measurement,setting,value
CCCAAA,binding signal,[1],"1.15 fold enrichment (6-mer frequency, TF over GST control)"
same,binding signal,[2],"1.17 fold enrichment (6-mer frequency, TF over GST control)"
same,binding signal,[3],"1.13 fold enrichment (6-mer frequency, TF over GST control)"
same,binding signal,[4],"1.18 fold enrichment (6-mer frequency, TF over GST control)"
same,binding signal,[5],"1.12 fold enrichment (6-mer frequency, TF over GST control)"
same,binding signal,[6],"1.14 fold enrichment (6-mer frequency, TF over GST control)"
same,binding signal,[7],"1.1 fold enrichment (6-mer frequency, TF over GST control)"
same,binding signal,[8],"1.08 fold enrichment (6-mer frequency, TF over GST control)"
same,binding signal,[9],"1.07 fold enrichment (6-mer frequency, TF over GST control)"
same,binding signal,[10],"1.17 fold enrichment (6-mer frequency, TF over GST control)"
